Test results published in PubChem BioAssay (EPA / NIEHS).
Values joined by “and” are separate entries in the source; they are usually repeats but may differ in a detail not shown here. Equal values may be shown once. Active and inactive are the calls of the source. How the source made its calls: active means hit-call score of the fitted dose curve at least 0.9, where 1 is the maximum; inactive means score below 0.9.

Assays:
[1] = read-out: Vascular cell adhesion molecule 1 (VCAM1), VCAM1 (gene 7412); test: BSK_4H_VCAM1: BioMAP Diversity Plus: 4H Assay for Vascular cell adhesion molecule 1 (VCAM1) Biomarker Activity (AID 2283033); conditions: primary human endothelial cells (HUVEC); actives raise or lower the signal
Summary of the method: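 VCAM-1 ELISA read 24 h after chemical dosing of HUVEC in the BioMAP 4H system, with gain or loss of signal fitted relative to DMSO. Parallel SRB staining (560 nm) checked overt cytotoxicity.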

[2] = read-out: Interferon-gamma inducible Protein 10 (IP10), CXCL10 (gene 3627); test: BSK_BE3C_IP10: BioMAP Diversity Plus: BE3C Assay for Interferon-gamma inducible Protein 10 (IP10) Biomarker Activity (AID 2283034); conditions: primary human bronchial epithelial cells; actives raise or lower the signal
Summary of the method: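 IP-10 quantified by ELISA in human primary bronchial epithelial cell cultures at 24 hours post-dosing. Gain or loss of signal fitted relative to DMSO; parallel SRB staining assessed overt cytotoxicity.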

[3] = read-out: Monokine induced gamma interferon (MIG), CXCL9 (gene 4283); test: BSK_BE3C_MIG: BioMAP Diversity Plus: BE3C Assay for Monokine induced gamma interferon (MIG) Biomarker Activity (AID 2283035); conditions: primary human bronchial epithelial cells; actives raise or lower the signal
Summary of the method: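 Dose cells (human primary bronchial epithelial), incubate 24 h, quantify MIG by ELISA, then fit concentration–response in both directions relative to DMSO control.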

[4] = read-out: Plasminogen activator inhibitor-1 (PAI1), SERPINE1 (gene 5054); test: BSK_BE3C_PAI1: BioMAP Diversity Plus: BE3C Assay for Plasminogen activator inhibitor-1 (PAI1) Biomarker Activity (AID 2283037); conditions: primary human bronchial epithelial cells; actives raise or lower the signal
Summary of the method: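 PAI-1 was measured by ELISA in human primary bronchial epithelial cultures 24 h after chemical dosing, with cytotoxicity checked by SRB total-protein staining in parallel cultures. Activity was fitted in both directions relative to DMSO.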

[5] = read-out: urokinase plasminogen activator (uPA), PLAU (gene 5328); test: BSK_BE3C_uPA: BioMAP Diversity Plus: BE3C Assay for urokinase plasminogen activator (uPA) Biomarker Activity (AID 2283038); conditions: primary human bronchial epithelial cells; actives raise or lower the signal
Summary of the method: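 Primary human bronchial epithelial cells, uPA measured by ELISA 24 h after dosing. Bidirectional change relative to DMSO; cytotoxicity checked in parallel cultures by sulforhodamine B total-protein staining.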

[6] = read-out: Urokinase-type plasminogen activator receptor (uPAR), PLAUR (gene 5329); test: BSK_BE3C_uPAR: BioMAP Diversity Plus: BE3C Assay for Urokinase-type plasminogen activator receptor (uPAR) Biomarker Activity (AID 2283039); conditions: primary human bronchial epithelial cells; actives raise or lower the signal
Summary of the method: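 uPAR levels were measured by ELISA after 24 h compound treatment of primary human bronchial epithelial cells, fitted in both directions relative to DMSO. Parallel SRB staining served as the cytotoxicity read-out.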

[7] = read-out: Interleukin-6 (IL6), IL6 (gene 3569); test: BSK_CASM3C_IL6: BioMAP Diversity Plus: CASM3C Assay for Interleukin-6 (IL6) Biomarker Activity for (AID 2283040); conditions: primary human coronary artery smooth muscle cells; actives raise or lower the signal
[8] = read-out: Tissue plasminogen activator (tPA), PLAT (gene 5327); test: BSK_BE3C_tPA: BioMAP Diversity Plus: BE3C Assay for Tissue plasminogen activator (tPA) Biomarker Activity (AID 2283041); conditions: primary human bronchial epithelial cells; actives raise or lower the signal
Summary of the method: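 tPA measured by ELISA 24 h after dosing human primary bronchial epithelial cells (BE3C system). Changes in either direction were fitted against DMSO. Parallel cultures were stained with SRB to flag overt cytotoxicity.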

[9] = read-out: Interleukin-8 (IL8), CXCL8 (gene 3576); test: BSK_CASM3C_IL8: BioMAP Diversity Plus: CASM3C Assay for Interleukin-8 (IL8) Biomarker Activity (AID 2283042); conditions: primary human coronary artery smooth muscle cells; actives raise or lower the signal;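 further: IL-8 protein level quantified by ELISA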
[10] = read-out: Transforming growth factor beta 1 (TGFb1), TGFB1 (gene 7040); test: BSK_BE3C_TGFb1: BioMAP Diversity Plus: BE3C Assay for Transforming growth factor beta 1 (TGFb1) Biomarker Activity (AID 2283036); conditions: primary human bronchial epithelial cells; actives raise or lower the signal
Summary of the method: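 ELISA readout of TGF-b1 from human lung bronchial epithelial primary cells, taken 24 h post-treatment. Gain or loss of signal fitted relative to DMSO baseline, with parallel SRB staining for overt cytotoxicity.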

Measured: AC50

O=C(O)C(F)(F)OC(F)(F)C(F)(F)OC(F)(F)C(F)(F)OC(F)(F)C(F)(F)C(F)(F)C(F)(F)F
inactive: [7] | [9]
active: [1] 48.4 µM and 50.2 µM | [2] 4.85 µM and 4.88 µM | [3] 4.58 µM and 4.77 µM | [4] 4.78 µM and 4.58 µM | [5] 3.94 µM and 3.9 µM | [6] 5.83 µM and 5.88 µM | [8] 4.98 µM and 4.8 µM

O=C(O)CCC(F)(F)C(F)(F)C(F)(F)C(F)(F)C(F)(F)C(F)(F)F
not listed: [10]
inactive: all other assays above

CCCCc1oc2ccccc2c1C(=O)c1cc(I)c(OCCN(CC)CC)c(I)c1
active: [1] 19.6 µM | [2] 12 µM | [3] 23.3 µM | [10] 12.2 µM | [4] 18.8 µM | [5] 20.1 µM | [6] 20.6 µM | [7] 27.8 µM | [8] 9.06 µM | [9] 23.9 µM

CC(=O)Nc1ccc(O)cc1
inactive: all assays above

C[C@]12CC[C@@H]3c4ccc(O)cc4CC[C@H]3[C@@H]1C[C@@H](O)[C@@H]2O
inactive: all assays above

CCCCC(CC)C(=O)O (stereo not given)
inactive: all assays above

O=C(CC(=O)C(F)(F)C(F)(F)C(F)(F)F)c1cccs1
inactive: [9]
active: [1] 27.6 µM and 31 µM | [2] 19.5 µM and 18.9 µM | [3] 24.6 µM and 42 µM | [4] 10.9 µM and 10 µM | [5] 47.4 µM and 46 µM | [6] 45.6 µM | [7] 38.1 µM and 20.8 µM | [8] 22.3 µM and 20.7 µM

O=P(O)(O)CCC(F)(F)C(F)(F)C(F)(F)C(F)(F)C(F)(F)C(F)(F)C(F)(F)C(F)(F)F
active: [8] 1.08 µM and 5.14 µM
not listed: [10]
inactive: all other assays above

Oc1c(Cl)cc(Cl)cc1Sc1cc(Cl)cc(Cl)c1O
inactive: [7] | [9]
active: [1] 12.8 µM | [2] 4.76 µM | [3] 6.66 µM and 7.75 µM | [4] 4.59 µM | [5] 5.33 µM and 5.44 µM | [6] 1.8 µM and 1.83 µM | [8] 4.32 µM and 3.03 µM
